Reference: PubChem BioAssay (NCI)
About 79,000 compounds went through this panel and 15% of them were active in at least one assay; those are over-represented in the sample as a whole. Calls of active or inactive are those of the source. Rule as the data show it: active = growth inhibition above about 70%; inactive = the rest.

Legend:
[1] = NCI Yeast Anticancer Drug Screen. Data for the wt1 strain (AID 149);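 also: 0% = growth of vehicle-treated wt1 cultures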; settings: S. cerevisiae wt1 strain (SPY 50644) growth inhibition, stronger effect = higher value
In short: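 The wt1 strain was treated with compounds, and growth was compared with vehicle-treated cultures to give inhibition.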

[2] = NCI Yeast Anticancer Drug Screen. Data for the rad50EPP+ strain (AID 151);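 also: 0% = growth of vehicle-treated control cultures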; settings: S. cerevisiae rad50 mutant strain, stronger effect = higher value
In short: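 Compounds were applied to the rad50EPP+ yeast strain, which bears a defined DNA repair alteration, and growth inhibition was determined relative to vehicle-treated cultures.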

[3] = NCI Yeast Anticancer Drug Screen. Data for the mgt1 strain (AID 153); settings: S. cerevisiae mgt1 mutant growth inhibition, stronger effect = higher value
In short: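 Strain: mgt1 yeast, one of a set carrying defined DNA damage repair or cell cycle control alterations. Compound-treated growth compared with vehicle.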

[4] = NCI Yeast Anticancer Drug Screen. Data for the rad50 strain (AID 155);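 also: 0% = growth of vehicle-only cultures of the same strain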; settings: S. cerevisiae rad50 strain growth inhibition, stronger effect = higher value
In short: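 Cells are treated with compound, grown, and their growth is then scored against vehicle-only cultures of the same repair-deficient yeast strain.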

[5] = NCI Yeast Anticancer Drug Screen. Data for the mec2-1 strain (AID 157); settings: S. cerevisiae mec2-1 strain, stronger effect = higher value
In short: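 Strain: mec2-1 (DNA repair/cell cycle alteration). Compound exposure, then growth measured; inhibition expressed relative to vehicle.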

[6] = NCI Yeast Anticancer Drug Screen. Data for the rad14 strain (AID 159);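 also: 0% = growth of vehicle-treated control cultures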; settings: S. cerevisiae rad14 strain growth inhibition, stronger effect = higher value
In short: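 Readout: yeast growth inhibition, referenced to vehicle-only cultures. Strain bears a defined alteration in DNA damage repair.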

[7] = NCI Yeast Anticancer Drug Screen. Data for the sgs1 mgt1 strain (AID 161);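 also: 0% = growth of cultures given vehicle only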; settings: S. cerevisiae sgs1 mgt1 strain, stronger effect = higher value
In short: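 Inhibition of yeast growth, normalised to vehicle-treated controls, is reported for a strain bearing genetic alterations in DNA damage repair.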

[8] = NCI Yeast Anticancer Drug Screen. Data for the CLN2oe strain (AID 163);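 also: 0% = growth of vehicle-only control cultures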; settings: S. cerevisiae CLN2oe strain, stronger effect = higher value
In short: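 Growth of a genetically modified yeast strain is measured after compound exposure and compared with cultures given vehicle alone.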

[9] = NCI Yeast Anticancer Drug Screen. Data for the cln2 rad14 strain (AID 165);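 also: 0% = growth equal to vehicle treated cultures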; settings: S. cerevisiae cln2 rad14 strain, stronger effect = higher value
In short: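 Compounds are applied to the cln2 rad14 yeast strain, and growth is then compared with that of vehicle-treated cultures to give inhibition.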

[10] = NCI Yeast Anticancer Drug Screen. Data for the bub3 strain (AID 167); settings: S. cerevisiae bub3 mutant strain, stronger effect = higher value
In short: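 Part of a panel of yeast mutants defective in DNA damage repair or cell cycle regulation. Each strain is grown with compound, and inhibition is calculated relative to solvent-treated cultures.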

[11] = NCI Yeast Anticancer Drug Screen. Data for the wt2 strain (AID 169);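 also: 0% = growth of vehicle-treated yeast cultures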; settings: S. cerevisiae wt2 strain growth inhibition, stronger effect = higher value
In short: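 This strain belongs to a panel of yeast strains with defined genetic alterations in DNA damage repair or cell cycle control. Compounds are applied, and growth inhibition is measured against vehicle-treated cultures.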

[12] = NCI Yeast Anticancer Drug Screen. Data for the mlh1 strain (AID 171);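 also: 0% = growth of vehicle-treated control cultures of the same strain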; settings: S. cerevisiae mlh1 strain growth inhibition, stronger effect = higher value
In short: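 Growth of the mutant yeast strain after compound exposure, expressed as inhibition relative to vehicle-only controls.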

[13] = NCI Yeast Anticancer Drug Screen. Data for the sgs1 strain (AID 173);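 also: 0% = growth of vehicle-only control cultures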; settings: S. cerevisiae sgs1 mutant, stronger effect = higher value
In short: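 Growth of a yeast strain bearing a defined genetic alteration is measured after compound treatment. Inhibition is expressed relative to vehicle-only controls.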

[14] = NCI Yeast Anticancer Drug Screen. Data for the mlh1 rad18 strain (AID 175); settings: S. cerevisiae mlh1 rad18 strain growth inhibition, stronger effect = higher value
In short: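 Read-out is yeast growth inhibition, calculated against vehicle-only controls. The compound was applied to a strain engineered with DNA damage repair alterations.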

[15] = NCI Yeast Anticancer Drug Screen. Data for the rad18 strain (AID 177); settings: S. cerevisiae rad18 mutant growth inhibition, stronger effect = higher value
In short: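 Growth of the mutant yeast strain after compound exposure, normalised to vehicle-only cultures.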

[16] = at 5.0 µM (retest, dose inferred, filed as 0.5)
[17] = at 50.0 µM (retest, dose inferred, filed as 5.0)

Measured: growth inhibition

C/C(=N\NC(=S)SCc1ccccc1)c1ccccn1
active: [1]; at 33.0 µM 95% | [1]; at 100.0 µM 94% | [2]; at 11.0 µM 78% | [2]; at 33.0 µM 95% | [2]; at 100.0 µM 92% | [3]; at 11.0 µM 83% | [3]; at 33.0 µM 96% | [3]; at 100.0 µM 92% | [4]; at 33.0 µM 95% | [4]; at 50.0 µM 88% | [4]; at 100.0 µM 92% | [5]; at 11.0 µM 92% | [5]; at 33.0 µM 96% | [5]; [17] 96% | [5]; at 50.0 µM 90.2% | [5]; at 100.0 µM 92% | [6]; at 33.0 µM 94% | [6]; at 100.0 µM 92% | [7]; [17] 95% | [7]; at 50.0 µM 86.2% | [8]; at 33.0 µM 96% | [8]; at 100.0 µM 89% | [9]; [17] 95% | [9]; at 50.0 µM 86.1% | [10]; at 11.0 µM 82% | [10]; at 33.0 µM 95% | [10]; [17] 95% | [10]; at 50.0 µM 87% | [10]; at 100.0 µM 91% | [11]; at 11.0 µM 72% | [11]; at 33.0 µM 95% | [11]; at 100.0 µM 92% | [12]; at 11.0 µM 83% | [12]; at 33.0 µM 96% | [12]; at 100.0 µM 92% | [13]; at 11.0 µM 78% | [13]; at 33.0 µM 97% | [13]; at 100.0 µM 94% | [14]; [17] 95% | [14]; at 50.0 µM 87.5% | [15]; at 11.0 µM 80% | [15]; at 33.0 µM 96% | [15]; at 100.0 µM 91%
inactive: [1]; at 1.2 µM -13% | [1]; at 3.7 µM -15% | [1]; at 11.0 µM 58% | [2]; at 1.2 µM 40% | [2]; at 3.7 µM 47% | [3]; at 1.2 µM 13% | [3]; at 3.7 µM 24% | [4]; at 1.2 µM 17% | [4]; at 3.7 µM 22% | [4]; [16] 8% | [4]; at 11.0 µM 69% | [4]; [17] 0% | [5]; at 1.2 µM 38% | [5]; at 3.7 µM 51% | [5]; [16] -5% | [6]; at 1.2 µM -10% | [6]; at 3.7 µM -4% | [6]; at 11.0 µM 31% | [7]; [16] -1% | [8]; at 1.2 µM 2% | [8]; at 3.7 µM 2% | [8]; at 11.0 µM 60% | [9]; [16] 3% | [10]; at 1.2 µM 3% | [10]; at 3.7 µM 20% | [10]; [16] 30% | [11]; at 1.2 µM -36% | [11]; at 3.7 µM -25% | [12]; at 1.2 µM 13% | [12]; at 3.7 µM 24% | [13]; at 1.2 µM 37% | [13]; at 3.7 µM 46% | [14]; [16] -12% | [15]; at 1.2 µM 39% | [15]; at 3.7 µM 53%

CCCCCCCCCCC1CCC(=O)O1 (stereo unspecified)
inactive: [1]; at 1.2 µM -2% | [1]; at 3.7 µM -2% | [1]; at 11.0 µM -2% | [1]; at 33.0 µM 3% | [2]; at 1.2 µM -2% | [2]; at 3.7 µM 3% | [2]; at 11.0 µM 11% | [2]; at 33.0 µM 22% | [2]; at 100.0 µM 38% | [3]; at 1.2 µM -2% | [3]; at 3.7 µM -1% | [3]; at 11.0 µM 0% | [3]; at 33.0 µM 8% | [4]; at 1.2 µM -1% | [4]; at 3.7 µM -46% | [4]; [16] -2% | [4]; at 11.0 µM 16% | [4]; at 33.0 µM 12% | [4]; [17] 50% | [5]; at 1.2 µM -1% | [5]; at 3.7 µM -2% | [5]; [16] 5% | [5]; at 11.0 µM 0% | [5]; at 33.0 µM 8% | [5]; [17] 27% | [6]; at 1.2 µM 1% | [6]; at 3.7 µM 3% | [6]; at 11.0 µM 7% | [6]; at 33.0 µM 15% | [7]; [16] 6% | [7]; [17] 13% | [8]; at 1.2 µM 0% | [8]; at 3.7 µM 1% | [8]; at 11.0 µM 7% | [8]; at 33.0 µM 5% | [9]; [16] 2% | [9]; [17] 15% | [10]; at 1.2 µM -3% | [10]; at 3.7 µM 0% | [10]; [16] 3% | [10]; at 11.0 µM 0% | [10]; at 33.0 µM 0% | [10]; [17] 9% | [11]; at 1.2 µM -1% | [11]; at 3.7 µM 8% | [11]; at 11.0 µM 0% | [11]; at 33.0 µM 4% | [12]; at 1.2 µM -2% | [12]; at 3.7 µM 0% | [12]; at 11.0 µM 0% | [12]; at 33.0 µM 10% | [13]; at 1.2 µM -1% | [13]; at 3.7 µM 1% | [13]; at 11.0 µM 3% | [13]; at 33.0 µM 20% | [14]; [16] -3% | [14]; [17] 69% | [15]; at 1.2 µM -1% | [15]; at 3.7 µM 1% | [15]; at 11.0 µM -1% | [15]; at 33.0 µM 7%
active: [1]; at 100.0 µM 98% | [3]; at 100.0 µM 100% | [4]; at 50.0 µM 97.2% | [4]; at 100.0 µM 99% | [5]; at 50.0 µM 98.8% | [5]; at 100.0 µM 99% | [6]; at 100.0 µM 99% | [7]; at 50.0 µM 91.2% | [8]; at 100.0 µM 98% | [9]; at 50.0 µM 97.7% | [10]; at 50.0 µM 91.3% | [10]; at 100.0 µM 99% | [11]; at 100.0 µM 99% | [12]; at 100.0 µM 99% | [13]; at 100.0 µM 99% | [14]; at 50.0 µM 92.2% | [15]; at 100.0 µM 97%
